In PubChem BioAssay (Tox21):
Where “and” joins values, the source holds several entries; their conditions need not be identical. Equal entries are not always repeated. Inconclusive results are not listed. A call without a number means that no potency is given here. A structure can be active in one record and inactive in another. Calls of active or inactive are those of the source. Unless noted, the call rests on the fitted dose curve; in most records, active means well fitted curve in the direction sought with a large enough effect in the repeat runs; inconclusive means weak or mixed curves; inactive means no such curve, though single readings can be large; an effect the other way counts as inactive or inconclusive.

Legend:
[1] = molecular target: Thyrotropin-releasing hormone receptor (Homo sapiens) (UniProt P34981); assay: qHTS assay to identify small molecule agonists of the thyrotropin-releasing hormone receptor (TRHR) signaling pathway (AID 1346891; calls by dose curve;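 further: HEK293 cells expressing TRHR with calcium dye readout; series mostly up to about 58 µM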)
Thyrotropin-releasing hormone receptor (Homo sapiens), sequence (P34981 whole entry, looked up): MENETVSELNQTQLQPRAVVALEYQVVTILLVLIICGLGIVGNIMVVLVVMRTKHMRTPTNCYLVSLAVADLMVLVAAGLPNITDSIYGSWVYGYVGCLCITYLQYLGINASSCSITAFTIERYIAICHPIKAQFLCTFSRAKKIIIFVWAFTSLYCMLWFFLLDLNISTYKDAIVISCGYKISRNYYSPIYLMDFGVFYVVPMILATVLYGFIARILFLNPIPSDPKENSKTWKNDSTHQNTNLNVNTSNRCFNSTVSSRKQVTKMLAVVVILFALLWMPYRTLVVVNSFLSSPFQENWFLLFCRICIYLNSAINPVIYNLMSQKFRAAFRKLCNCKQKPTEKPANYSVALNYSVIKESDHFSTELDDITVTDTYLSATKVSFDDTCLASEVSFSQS
How it was run: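 Kinetic fluorescence (3 min, 1 s intervals) reported intracellular calcium after compound transfer onto TRHR-Hek293 cells pre-loaded with dye for 2 h at 37 °C.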

[2] = Human pregnane X receptor (PXR) small molecule agonists, qHTS cell viability counter screen (AID 1346977); further: nearly all actives have a fitted effect of over 50% in size
How it was run: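 HepG2 cells stably carrying the PXR-Luc reporter are cultured with 5% charcoal-stripped FBS and treated with compounds for 24hr. CellTiter-Fluor is added at 23hr and fluorescence is read after 1hr.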

[3] = Caspase-3/7 induction in HepG2 cells by small molecules, qHTS assay (AID 1346978); further: nearly all actives have a fitted effect of over 15% in size
How it was run: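 Caspase-3/7 induction was measured by Caspase-Glo 3/7 luminescence (30 min, room temperature) after a 17 hr compound exposure of wild-type HepG2 cells seeded at 2,000 per well and pre-incubated 5 hr.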

[4] = Caspase-3/7 induction in CHO-K1 cells by small molecules, qHTS cell viability counter screen (AID 1346979); further: nearly all actives have a fitted effect of over 35% in size; further: potency means the concentration at half of the fitted maximal effect
How it was run: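 Seeding: 1,500 CHO-K1 cells/well. Rest: 5hr, 37C. Treatment: compounds in DMSO, 16hr. Read: CellTiter-Fluor, 1hr, fluorescence.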

[5] = Caspase-3/7 induction in CHO-K1 cells by small molecules, qHTS assay (AID 1346980); further: nearly all actives have a fitted effect of over 15% in size
How it was run: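 Luminescent Caspase-Glo 3/7 read (30min, room temperature) quantified apoptosis induction. Cells were wild-type CHO-K1, treated with compound for 17hr at 37 C and 5% CO2.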

[6] = Caspase-3/7 induction in HepG2 cells by small molecules, qHTS cell viability counter screen (AID 1346981); further: series mostly up to about 92 µM; nearly all actives have a fitted effect of over 30% in size
How it was run: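 Fluorescence read-out of live-cell protease activity (CellTiter-Fluor) after 1 hr with reagent. This was measured in the same wells as the caspase-3/7 luminescence, on HepG2 cells exposed to DMSO-dissolved compounds for 16 hr at 37 C.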

[7] = molecular target: Nuclear receptor subfamily 1 group I member 2 (Homo sapiens) (UniProt O75469); assay: Human pregnane X receptor (PXR) small molecule agonists, qHTS assay (AID 1346982); further: nearly all actives have a fitted effect of over 35% in size
Nuclear receptor subfamily 1 group I member 2 (Homo sapiens), sequence (O75469 whole entry, looked up): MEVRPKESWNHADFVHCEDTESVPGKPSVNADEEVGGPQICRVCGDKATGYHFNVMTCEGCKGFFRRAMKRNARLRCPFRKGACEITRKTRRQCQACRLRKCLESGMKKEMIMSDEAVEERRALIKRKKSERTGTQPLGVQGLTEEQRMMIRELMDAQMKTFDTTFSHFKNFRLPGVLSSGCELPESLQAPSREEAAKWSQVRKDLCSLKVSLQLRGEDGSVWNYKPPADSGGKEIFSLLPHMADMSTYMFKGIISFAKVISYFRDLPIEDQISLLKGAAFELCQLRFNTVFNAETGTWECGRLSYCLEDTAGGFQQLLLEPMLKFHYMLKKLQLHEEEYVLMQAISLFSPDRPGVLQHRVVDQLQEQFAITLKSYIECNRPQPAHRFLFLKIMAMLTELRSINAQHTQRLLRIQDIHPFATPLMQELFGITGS
How it was run: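 HepG2 PXR-Luc reporter line, 5% charcoal-stripped FBS; 5 hr pre-incubation, compound (DMSO) 24 hr at 37 C/5% CO2; ONE-Glo 30 min RT; luminescence read-out.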

[8] = molecular target: Nuclear receptor subfamily 1 group I member 2 (Rattus norvegicus) (UniProt Q9R1A7); assay: Rat pregnane X receptor (rPXR) activation by small molecules, qHTS assay (AID 1346983); conditions: rPXR luciferase reporter cells, One-Glo luminescence, 24 h; max activation: stronger effect = higher value; further: nearly all actives have a fitted effect of over 20% in size
How it was run: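 Luminescent readout (One-Glo luciferase, 30 min room temperature) followed 24 hr compound treatment at 37 C of rPXR cells plated 2,000 per well and preincubated 5hr; qHTS format with compounds delivered in DMSO.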

[9] = molecular target: Nuclear receptor subfamily 1 group I member 2 (Homo sapiens) (UniProt O75469); assay: CYP3A4 induction through human pregnane X receptor (PXR) by small molecules, qHTS assay (AID 1346984); further: nearly all actives have a fitted effect of over 40% in size
How it was run: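 HepG2-derived DPX-2 line carrying PXR plus a CYP3A4-promoter luciferase reporter; cells plated 5 hr, compound-exposed 24 hr at 37C. CYP3A4 activity probed with 3uM (final) Luciferin-IPA for 3hr, then luciferase read after One-Glo.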

[10] = molecular target: Nuclear receptor subfamily 1 group I member 2 (Homo sapiens) (UniProt O75469); assay: Human pregnane X receptor (PXR) activation by small molecules, qHTS assay (AID 1346985); further: nearly all actives have a fitted effect of over 40% in size
How it was run: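 DPX-2 cells (HepG2 co-transfected with a PXR response element and a CYP3A4-promoter luciferase construct) were seeded at 2,000 per well, rested 5 hr at 37C, then exposed to DMSO-dissolved compounds for 24 hr. Activation was read as luciferase luminescence.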

[11] = molecular target: Acetylcholinesterase (Homo sapiens) (UniProt P22303); assay: Acetylcholinesterase (AChE) small molecule antagonists: colormetric cell-based qHTS assay (AID 1347395; calls by dose curve; further: nearly all actives have a fitted effect of over 30% in size; further: potency means the concentration at half of the fitted maximal effect)
Acetylcholinesterase (Homo sapiens), sequence (P22303 whole entry, looked up): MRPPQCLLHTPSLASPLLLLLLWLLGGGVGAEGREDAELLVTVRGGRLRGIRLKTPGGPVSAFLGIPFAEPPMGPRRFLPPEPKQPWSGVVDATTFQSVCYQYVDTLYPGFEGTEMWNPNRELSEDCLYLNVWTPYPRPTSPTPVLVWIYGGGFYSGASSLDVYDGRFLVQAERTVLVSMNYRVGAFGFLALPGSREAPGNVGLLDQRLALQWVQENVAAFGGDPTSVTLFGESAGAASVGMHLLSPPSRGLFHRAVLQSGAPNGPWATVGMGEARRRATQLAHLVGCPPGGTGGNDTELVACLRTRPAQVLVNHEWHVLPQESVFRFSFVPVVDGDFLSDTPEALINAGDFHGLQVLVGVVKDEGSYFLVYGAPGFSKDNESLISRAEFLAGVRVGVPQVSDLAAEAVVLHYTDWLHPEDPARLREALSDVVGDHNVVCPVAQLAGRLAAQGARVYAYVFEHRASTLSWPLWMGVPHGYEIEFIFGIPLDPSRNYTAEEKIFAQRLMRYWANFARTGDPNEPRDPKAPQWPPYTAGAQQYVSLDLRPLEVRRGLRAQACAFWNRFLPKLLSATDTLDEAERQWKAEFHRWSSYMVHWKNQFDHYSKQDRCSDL
How it was run: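 Quantitative HTS in attached SH-SY5Y cells: 30 min compound exposure, then 90 min with acetylthiocholine and DTNB at 37 C; colour from thiocholine reports AChE activity.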

[12] = molecular target: Acetylcholinesterase (Homo sapiens) (UniProt P22303); assay: Acetylcholinesterase (AChE) small molecule antagonists: enzyme-based qHTS assay (AID 1347397; calls by dose curve; further: nearly all actives have a fitted effect of over 55% in size; further: potency means the concentration at half of the fitted maximal effect); conditions: Potency: AChE enzyme activity inhibition
How it was run: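 Colorimetric DTNB readout of acetylthiocholine hydrolysis, 10 min at room temperature, after 30 min room-temperature exposure of 50 mU/mL recombinant human enzyme to compound; DMSO vehicle control.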

[13] = molecular target: Acetylcholinesterase (Homo sapiens) (UniProt P22303); assay: Acetylcholinesterase (AChE) small molecule antagonists: fluorescence cell-based qHTS assay (AID 1347398; calls by dose curve; further: nearly all actives have a fitted effect of over 50% in size; further: potency means the concentration at half of the fitted maximal effect); conditions: Potency: AChE activity
How it was run: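 Cellular AChE activity read as thiocholine from acetylthiocholine hydrolysis, detected by Thiolite Green fluorescence at 490/520 nm after 40 min at room temperature. Compounds were pre-incubated 30 min at 37 C on adherent SH-SY5Y cells.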

[14] = molecular target: Acetylcholinesterase (Homo sapiens) (UniProt P22303); assay: Acetylcholinesterase (AChE) small molecule antagonists: enzyme-based qHTS assay with human liver microsomes (AID 1347399; calls by dose curve; further: nearly all actives have a fitted effect of over 60% in size; further: potency means the concentration at half of the fitted maximal effect); conditions: Potency: qHTS inhibition
How it was run: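 Recombinant human AChE (50 mU/mL in the enzyme mix) and human liver microsomes (0.25 mg/mL final) were preincubated with compound and NADPH (0.25 mg/mL final) for 30 min at 37 C. Acetylthiocholine/DTNB was then added; thiocholine was read colorimetrically after 10 min at room temperature.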

[15] = molecular target: Cytochrome P450 2D6 (Homo sapiens) (UniProt P10635); assay: Cytochrome P450 Family 2 Subfamily D Member 6 (CYP2D6) small molecule antagonists: luciferase reporter qHTS assay (AID 1671196); further: nearly all actives have a fitted effect of over 50% in size; further: potency means the concentration at half of the fitted maximal effect
Cytochrome P450 2D6 (Homo sapiens), sequence (P10635 whole entry, looked up): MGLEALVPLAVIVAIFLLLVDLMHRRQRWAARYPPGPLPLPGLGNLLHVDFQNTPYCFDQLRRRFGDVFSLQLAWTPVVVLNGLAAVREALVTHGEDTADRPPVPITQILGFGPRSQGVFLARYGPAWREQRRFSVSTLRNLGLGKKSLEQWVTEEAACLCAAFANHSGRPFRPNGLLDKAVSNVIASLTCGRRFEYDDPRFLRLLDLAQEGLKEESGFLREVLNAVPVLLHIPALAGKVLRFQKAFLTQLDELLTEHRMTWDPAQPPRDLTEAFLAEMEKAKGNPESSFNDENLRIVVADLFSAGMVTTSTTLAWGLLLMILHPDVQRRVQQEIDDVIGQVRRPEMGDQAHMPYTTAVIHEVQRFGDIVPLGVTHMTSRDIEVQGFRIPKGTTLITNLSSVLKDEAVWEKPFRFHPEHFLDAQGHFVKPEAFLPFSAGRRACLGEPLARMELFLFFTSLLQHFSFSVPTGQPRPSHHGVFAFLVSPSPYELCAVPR
How it was run: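 Luminogenic proluciferin substrate, CYP2D6 enzyme; 10 min RT preincubation with compound, NADPH regeneration system added, 1 h RT. Stop/detection reagent, 20 min RT, luminescence read (RLU). Signal proportional to CYP activity.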

[16] = molecular target: Cytochrome P450 2C19 (Homo sapiens) (UniProt P33261); assay: Cytochrome P450 Family 2 Subfamily C Member 19 (CYP2C19) small molecule antagonists: luciferase reporter qHTS assay (AID 1671197); further: nearly all actives have a fitted effect of over 65% in size; further: potency means the concentration at half of the fitted maximal effect
Cytochrome P450 2C19 (Homo sapiens), sequence (P33261 whole entry, looked up): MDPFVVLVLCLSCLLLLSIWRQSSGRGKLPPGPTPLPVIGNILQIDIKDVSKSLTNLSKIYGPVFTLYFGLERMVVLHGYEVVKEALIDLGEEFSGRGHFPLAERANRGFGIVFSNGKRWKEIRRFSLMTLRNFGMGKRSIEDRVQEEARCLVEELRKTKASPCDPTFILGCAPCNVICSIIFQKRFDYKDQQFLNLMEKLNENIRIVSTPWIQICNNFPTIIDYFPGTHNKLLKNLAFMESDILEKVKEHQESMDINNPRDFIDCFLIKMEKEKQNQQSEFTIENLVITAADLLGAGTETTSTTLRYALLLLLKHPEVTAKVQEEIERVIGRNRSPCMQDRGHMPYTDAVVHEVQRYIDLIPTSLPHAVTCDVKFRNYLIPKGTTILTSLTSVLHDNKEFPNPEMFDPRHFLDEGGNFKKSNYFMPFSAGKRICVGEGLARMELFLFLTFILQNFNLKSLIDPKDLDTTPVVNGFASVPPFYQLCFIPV
How it was run: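 Quantitative high-throughput screen of the Tox21 library using CYP2C19 with proluciferin substrate. Reaction: NADPH regeneration, 37C, 1 h, after 10 min compound preincubation at room temperature. Readout: luminescence.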

[17] = molecular target: Cytochrome P450 1A2 (Homo sapiens) (UniProt P05177); assay: Cytochrome P450 Family 1 Subfamily A Member 2 (CYP1A2) small molecule antagonists: luciferase reporter qHTS assay (AID 1671199); further: nearly all actives have a fitted effect of over 50% in size; further: potency means the concentration at half of the fitted maximal effect
Cytochrome P450 1A2 (Homo sapiens), sequence (P05177 whole entry, looked up): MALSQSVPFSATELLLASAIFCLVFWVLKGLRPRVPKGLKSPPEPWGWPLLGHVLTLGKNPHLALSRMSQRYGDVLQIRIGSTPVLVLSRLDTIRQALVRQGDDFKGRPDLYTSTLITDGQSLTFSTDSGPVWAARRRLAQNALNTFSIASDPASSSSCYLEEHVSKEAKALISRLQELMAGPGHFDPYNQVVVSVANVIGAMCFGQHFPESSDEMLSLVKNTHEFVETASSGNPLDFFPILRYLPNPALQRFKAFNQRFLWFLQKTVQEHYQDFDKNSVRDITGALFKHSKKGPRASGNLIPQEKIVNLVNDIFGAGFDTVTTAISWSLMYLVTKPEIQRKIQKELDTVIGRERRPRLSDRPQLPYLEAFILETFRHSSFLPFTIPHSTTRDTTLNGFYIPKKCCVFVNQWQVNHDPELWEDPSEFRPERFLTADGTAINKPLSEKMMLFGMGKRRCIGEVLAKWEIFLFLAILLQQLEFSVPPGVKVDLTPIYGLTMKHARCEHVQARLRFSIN
How it was run: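 Luminescence readout (relative luminescence units) after luciferin detection reagent, 20 min RT. Preceded by 1 h room-temperature CYP1A2 reaction with NADPH regeneration solution following 10 min compound preincubation with enzyme and proluciferin substrate. Furafylline positive control.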

[18] = molecular target: Voltage-gated inwardly rectifying potassium channel KCNH2 (Homo sapiens) (UniProt Q12809); assay: Human Ether-a-go-go-Related Gene (hERG) channel small molecule antagonists: fluorescence cell-based qHTS assay (AID 1671200)
Voltage-gated inwardly rectifying potassium channel KCNH2 (Homo sapiens), sequence (Q12809 whole entry, looked up): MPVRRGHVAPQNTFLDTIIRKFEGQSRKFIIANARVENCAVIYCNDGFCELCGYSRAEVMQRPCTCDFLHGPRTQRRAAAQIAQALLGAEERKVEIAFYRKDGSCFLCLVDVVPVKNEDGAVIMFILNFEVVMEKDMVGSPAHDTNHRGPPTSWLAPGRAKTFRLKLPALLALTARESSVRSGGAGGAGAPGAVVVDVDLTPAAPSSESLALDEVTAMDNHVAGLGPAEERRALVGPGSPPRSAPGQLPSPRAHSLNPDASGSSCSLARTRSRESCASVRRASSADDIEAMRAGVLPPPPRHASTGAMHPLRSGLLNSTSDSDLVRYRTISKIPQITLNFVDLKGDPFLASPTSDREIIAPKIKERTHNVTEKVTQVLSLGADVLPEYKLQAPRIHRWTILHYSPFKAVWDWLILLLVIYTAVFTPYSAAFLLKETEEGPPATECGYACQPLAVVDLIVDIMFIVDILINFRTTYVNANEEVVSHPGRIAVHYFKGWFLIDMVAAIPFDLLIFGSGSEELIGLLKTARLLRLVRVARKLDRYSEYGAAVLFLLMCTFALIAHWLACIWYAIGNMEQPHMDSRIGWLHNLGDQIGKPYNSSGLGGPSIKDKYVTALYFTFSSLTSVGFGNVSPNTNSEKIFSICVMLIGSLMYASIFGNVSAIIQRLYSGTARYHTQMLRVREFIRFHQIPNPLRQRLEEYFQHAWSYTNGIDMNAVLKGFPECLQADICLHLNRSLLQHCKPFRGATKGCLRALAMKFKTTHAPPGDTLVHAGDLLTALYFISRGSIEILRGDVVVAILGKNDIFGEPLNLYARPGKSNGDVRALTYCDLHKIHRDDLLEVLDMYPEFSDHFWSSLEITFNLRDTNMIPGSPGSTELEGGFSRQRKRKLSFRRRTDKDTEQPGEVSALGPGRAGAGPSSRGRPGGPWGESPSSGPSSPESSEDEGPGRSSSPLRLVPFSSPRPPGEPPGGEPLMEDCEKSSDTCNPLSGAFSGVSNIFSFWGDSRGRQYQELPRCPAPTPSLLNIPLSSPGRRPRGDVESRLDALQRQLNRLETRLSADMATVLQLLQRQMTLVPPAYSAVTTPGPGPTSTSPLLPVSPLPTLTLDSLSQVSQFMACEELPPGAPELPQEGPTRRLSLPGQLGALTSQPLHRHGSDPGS
How it was run: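 First, 1000 cells per well are seeded and cultured overnight at 37 C. Next, FluxOR II dye is loaded for 1 h at room temperature, protected from light. After 10 more minutes, stimulus is added and fluorescence is read.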

[19] = molecular target: Cytochrome P450 3A4 (Homo sapiens) (UniProt P08684); assay: Cytochrome P450 Family 3 Subfamily A Member 4 (CYP3A4) small molecule antagonists: luciferase reporter qHTS assay (AID 1671201); further: nearly all actives have a fitted effect of over 50% in size; further: potency means the concentration at half of the fitted maximal effect
How it was run: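 Enzyme and proluciferin substrate are mixed with test chemicals for 10 min, then NADPH regeneration system drives turnover for 1 h at room temperature. A detection reagent halts the reaction; luminescence after 20 min gives relative activity.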

[20] = molecular target: Cytochrome P450 2C9 (Homo sapiens) (UniProt P11712); assay: Cytochrome P450 Family 2 Subfamily C Member 9 (CYP2C9) small molecule antagonists: luciferase reporter qHTS assay (AID 1671198); further: nearly all actives have a fitted effect of over 50% in size; further: potency means the concentration at half of the fitted maximal effect
Cytochrome P450 2C9 (Homo sapiens), sequence (P11712 whole entry, looked up): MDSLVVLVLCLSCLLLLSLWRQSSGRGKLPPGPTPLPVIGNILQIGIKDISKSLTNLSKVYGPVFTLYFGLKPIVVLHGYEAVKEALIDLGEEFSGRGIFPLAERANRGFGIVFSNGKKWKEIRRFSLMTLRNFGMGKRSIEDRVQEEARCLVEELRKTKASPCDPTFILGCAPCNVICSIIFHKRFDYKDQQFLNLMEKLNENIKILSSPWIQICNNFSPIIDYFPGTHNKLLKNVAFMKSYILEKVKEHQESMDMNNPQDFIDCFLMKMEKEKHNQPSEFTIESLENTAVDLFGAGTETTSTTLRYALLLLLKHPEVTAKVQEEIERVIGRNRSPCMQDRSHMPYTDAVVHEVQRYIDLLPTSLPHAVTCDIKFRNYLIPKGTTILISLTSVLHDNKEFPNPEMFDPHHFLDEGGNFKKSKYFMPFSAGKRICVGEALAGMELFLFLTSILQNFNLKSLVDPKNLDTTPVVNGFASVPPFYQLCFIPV
How it was run: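 Enzyme-substrate mix preincubated with compound 10 min at room temperature; reaction started with NADPH regeneration solution, 1 h 37C. Luminescent luciferin product read after 20 min detection reagent.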

| Structure (SMILES) | outcome [1] | Potency [2] | outcome [3] | Potency [4] | outcome [5] | Potency [6] | Potency [7] | max activation [8] | Potency [9] | Potency [10] | Potency [11] | Potency [12] | Potency [13] | Potency [14] | Potency [15] | Potency [16] | Potency [17] | Potency [18] | Potency [19] | Potency [20] |
| --- | --- | --- | --- | --- | --- | --- | --- | --- | --- | --- | --- | --- | --- | --- | --- | --- | --- | --- | --- | --- |
| CNCC(O)c1ccc(O)cc1 (stereo unspecified) | inactive | inactive | inactive | inactive | inactive | inactive | inactive | -2.53% (inactive) | inactive | inactive | inactive | inactive | inactive | inactive | 39.9 µM (active) | 70.9 µM (active) and inactive | inactive | inactive | inactive | – |
| OCc1ccco1 | inactive | – | inactive | inactive | inactive | inactive | – | – | – | – | inactive | inactive | inactive | inactive | inactive | inactive | inactive | inactive | inactive | – |
| CNC(=O)O/N=C(\SC)C(=O)N(C)C | – | – | inactive | inactive | inactive | inactive | inactive | – | – | – | 1.55 µM (active) and 1.42 µM (active) | 2.45 µM (active) and 2.82 µM (active) | 489 nM (active) and 632 nM (active) | 12.3 µM (active) and 20 µM (active) | – | 34.6 µM (active) and 28.2 µM (active) | inactive | inactive | inactive | inactive |
| CNC(=O)O/N=C/C(C)(C)S(C)=O (stereo unspecified) | – | – | inactive | 49.2 µM (active) and inactive | inactive | – | – | – | – | – | 322 nM (active) and 354 nM (active) | 572 nM (active) and 316 nM (active) | 57.2 nM (active) and 35.4 nM (active) | 2.87 µM (active) and 2.51 µM (active) | inactive | inactive | inactive | inactive | inactive | inactive |
| CN(C)C(=O)C(c1ccccc1)c1ccccc1 | – | – | inactive | inactive | inactive | inactive | – | – | – | – | inactive | inactive | inactive | inactive | – | 70.9 µM (active) | inactive | inactive | inactive | 62.3 µM (active) |
| CN(C)CCC#N | – | – | inactive | inactive | inactive | inactive | – | – | – | – | inactive | inactive | inactive | inactive | inactive | inactive | inactive | inactive | inactive | inactive |
| Cc1ccccc1N | – | inactive | inactive | inactive | inactive | inactive | – | – | – | – | – | – | – | – | – | – | inactive and 36.3 µM (active) and 31.7 µM (active) | inactive | inactive and 28.8 µM (active) and 28.3 µM (active) | 40.7 µM (active) and 79.6 µM (active) and 35.6 µM (active) |
